Compounds with a hit are over-represented: about 8.1% of the library has one in this group of screens.
KB-3-1 tox: kills parental KB-3-1 adenocarcinoma cells; KB-3-1 viability, CellTiter-Glo ATP luminescence, 72 h; Potency, µM (series often up to 46.1 µM), hits mostly cytotoxic; 400,000 compounds, 1.4% hits; AID 1347075; further: on the % scale 0 is the no-effect control and ±100 the full control effect; nearly all actives have a fitted effect of over 60% in size
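KB-3-1 parental drug-naive adenocarcinoma cells in DMEM/10% FBS, incubated 72 h at 37 C with pin-transferred compounds across a concentration series. Viability by CellTiter-Glo luminescence; concentration-response curves fitted after normalization.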
SW480 rereplic: inducers of DNA re-replication in SW480 colon cancer cells; SW480 DNA re-replication, Hoechst DNA content imaging, 48 h; Potency, µM (titrated, usually from 46.1 µM), for the others: at the highest dose re-replication activation, usual class: activators; 340,000 compounds, 1.8% hits; further: % of control where 0% means no effect; nearly all actives have a fitted effect of over 55% in size
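First, 250 cells per well were seeded. Next, compound or vehicle (23 nL) was pinned in, plates sat 48 hr at 37 C. Finally Hoechst was added for 40 min before fluorescence scanning.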
ELG1 DNA repair: ELG1-dependent DNA repair inhibition; HEK293T ELG1-luciferase reporter, luminescence, 16 h; DNA damage induced by 5-fluorouridine; Potency, µM (doses to about 46.1 µM), inactives show at the top dose activity change, negative = inhibition, most hits filed as inhibitors; 330,000 compounds, 2.3% hits; AID 504467; further: on the % scale 0 is the no-effect control and ±100 the full control effect; nearly all actives have a fitted effect of over 55% in size
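5-Fluorouridine DNA damage + compound/DMSO, 2,000 cells/well, 16 h, 37 °C/5% CO2. ONE-Glo, 30 min RT, luminescence. Readout = decrease in reporter signal.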
MCF10A rerep: DNA re-replication induction in MCF 10a cells; 350,000 compounds, 2.9% hits; MCF 10A DNA re-replication, Hoechst nuclear intensity, 48 h; Potency, µM (top dose mostly 46.1 µM), for inactives: top-dose activity, positive = re-replication, actives largely listed as activators; further: % of control where 0% means no effect; nearly all actives have a fitted effect of over 50% in size
KB-V1 cytotox: kills drug-selected multidrug resistant KB-V1 cells. Potency, µM (series often up to 46.1 µM), most hits filed as cytotoxic. 400,000 compounds, 3.4% hits. KB-V1 MDR cells viability, CellTiter-Glo, 72 h. AID 1347076; further: on the % scale 0 is the no-effect control and ±100 the full control effect; nearly all actives have a fitted effect of over 60% in size
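KB-V1, DMEM (no phenol red) + 10% FBS; cpd pin-transferred, titration series; 72 h, 37 degrees C; CellTiter-Glo, luminescence. Data normalized, curve-fit.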
The depositor's hits bear a star; i = inactive; ? = inconclusive; . = no result given; ! = not confirmed by another sample; [ ] = remark or other dose. The call rests on the fitted dose curve; in most records, active means well fitted curve in the direction sought with a large enough effect; inconclusive means small, poorly fitted or top-dose-only effect, or another doubt; inactive means no such curve, though single readings can be large; an effect the other way counts as inactive or inconclusive. Potency means the concentration at half of the fitted maximal effect.

SMILES	KB-3-1 tox	SW480 rereplic	ELG1 DNA repair	MCF10A rerep	KB-V1 cytotox
CSc1ccccc1NC(=O)CN(C)C(=O)c1ccc(NC(=O)c2cccs2)cc1	i	-9%	21µM*	13%	?
Cc1[nH]n(-c2ccccc2)c(=O)c1/C=N/NC(=O)c1ccc(O)cc1O	?	?	-2%	9%	?
C=CCOc1ccc(/C=C2\SC(=S)N(N3CCOCC3)C2=O)cc1	i	5.8µM*	-8%	-3%	i
CCOC(=O)C1=CN(CC)S(=O)(=O)NC1c1ccc(C(F)(F)F)cc1 (stereo unspecified)	i	-15%[9.22 µM]	0%	?	i
C/C(=N\Nc1cc(C)nc(-c2ccccc2)n1)c1cccc([N+](=O)[O-])c1	i	6%	15µM*	0.73µM*	i
COc1ccc(CCN=C(N)NS(=O)(=O)c2ccc(F)cc2)cc1	i	3%	18µM*	6%	?
CN1C(=O)/C(=C/c2cccc([N+](=O)[O-])c2)C(=O)N1c1ccccc1	?	?	?	?	i
CCOC(=O)c1sc(NC(=O)CSc2nnc(C(C)C)n2C)nc1C	i	-9%	-4%	4%	23µM*
Cc1nnc(NC(=O)c2nc(S(=O)(=O)Cc3ccccc3)ncc2Cl)s1	10µM*!	1%	?	?	?
CN1CCN(c2ccccc2NC(=O)c2cccc(OCc3ccccc3)c2)CC1	i	5%	21µM*	1%	i
CCCCOc1cccc(C(=O)Nc2ccc(NC(=O)c3cccs3)cc2)c1	i	6.5µM*	-6%	7.3µM*	i
O=S(=O)(c1ccccc1Br)N1CCN(c2nc(-c3cccs3)nc3ccccc23)CC1	i	.	.	.	i
CSCCC(N)C(=O)O (stereo unspecified)	.	-2%	.	-6%	.
COc1ccccc1NC(=O)N(C)C[C@H]1Oc2ncc(C#CCN(C)C)cc2C(=O)N([C@H](C)CO)C[C@H]1C	i	.	.	.	i
COc1ccc(C(=O)/C=C/c2cn(CC(O)CN3CCN(C)CC3)c3ccccc23)cc1OC (stereo unspecified)	i	23µM*	?	10µM*	i
CSc1ncc(C(=O)NCc2cccc(Br)c2)c(-c2ccccc2)n1	i	.	.	.	i
Cc1nc(SCc2cccc(Cl)c2)nc2c1CCCC2	i	.	.	.	?
Cn1c(=O)n(C)c2cc([N+](=O)[O-])c(N3CCN(S(=O)(=O)c4ccccc4)CC3)cc21	?	0%	12µM*	19%	2.9µM*
CC(C)Sc1ccccc1C(=O)Nc1ccc2c(c1)n(C)c(=O)n2C	i	-5%[9.22 µM]	?	-4%	i
O=C1c2ccccc2C(=O)N1CCCCSc1nc2ccccc2c(=O)n1CCCN1CCOCC1	?	8%	21µM*	27%	?
CSc1ccc(CCNC(=O)CN2C(=O)COc3ccc(S(=O)(=O)N4CCCC4)cc32)cc1	i	.	.	.	i
Cc1ccc(NC(=O)CCS(=O)(=O)c2ccc3c(c2)oc(=O)n3C)c(Br)c1	i	.	.	.	i
Cc1cccc(Nc2nc(N)c([N+](=O)[O-])c(N3CCN(C)CC3)n2)c1	i	6%	?	14%	?
COc1ccccc1NC(=O)c1cc2ccc(O)cc2o/c1=N\O	i	?	-9%	?	i
O=[N+]([O-])c1ccc(Sc2nnnn2-c2ccccc2)c(Cl)c1	?	?	4%	4.1µM*	?
SMILES	KB-3-1 tox	SW480 rereplic	ELG1 DNA repair	MCF10A rerep	KB-V1 cytotox
O=C(N/N=C/c1cc(Cl)ccc1O)c1ccccc1Br	?	6.5µM*	?	12%	?
CN(C)c1ccc(/C=C(\Cl)c2nc3ccccc3s2)cc1	i	?	?	7.3µM*	?
O=C(N/N=C/c1ccco1)C1CC1(c1ccccc1)c1ccccc1 (stereo unspecified)	i	-12%	-5%	2%	21µM*
COc1cccc(-c2nn(-c3ccc(C)cc3)cc2C(=O)N2CCc3cc(OC)c(OC)cc3C2)c1	18µM*	?	?	?	23µM*
COc1ccc(C(=O)NCc2nnc(SCC(=O)N3CCc4ccccc43)n2CCc2ccccc2)cc1	i	3%	15µM*	2%	i
O=C(NCCCN1CCCC1=O)C(=O)NCC1OCCCN1S(=O)(=O)c1ccccc1 (stereo unspecified)	i	.	.	.	?
COc1ccccc1NC(=O)Cn1c(=O)n(-c2ccc(C)cc2)c(=O)c2c1cnn2C	i	.	.	.	i
COC(=O)[C@]12CCCCC=C1N(Cc1ccco1)C(=O)[C@H](CC(=O)NCc1ccc(C)o1)C2	i	.	.	.	i
CCS(=O)(=O)c1ncc(Cl)c(C(=O)Nc2ccc(C)cc2)n1	?	3.7µM*	?	5.8µM*	i
Cc1ccc(-n2cc(CNCCCn3ccnc3C)c(-c3ccc(F)cc3)n2)cc1	?	?	11%	?	21µM*
Cc1cc(C(=O)N2CCC2(C)C(=O)NS(=O)(=O)c2ccccc2Cl)nn1C (stereo unspecified)	i	.	.	.	i
CN1CCc2c(OCC(=O)N3CCC(Cc4ccccc4)CC3)cccc2C1=O	18µM*	-2%	9.2µM*	19%	?
Cc1ccc(Nc2c3c(nc4ccccc24)CCC3)cc1F	21µM*	.	.	.	i
Cc1ccc(S(=O)(=O)N2[C@H](CC(=O)c3cccc4ccccc34)OC[C@@H]2C(C)C)cc1	i	.	.	.	?
COc1cc(CN(C2CCCCC2C)S(=O)(=O)c2ccc(S(=O)(=O)NC3CC3)cc2)cc(OC)c1OC (stereo unspecified)	?	2%	18µM*	10%	i
CCN(CC(=O)Nc1ccc2c(c1)OCCO2)C(=O)c1cc(Cl)nc2ccccc12	i	-13%	-2%	9%	i
COC(=O)c1cc(-c2cc(OC)ccc2OC)nc2c1c(=O)n(C)c(=O)n2Cc1ccccc1	i	2.3µM*	9.2µM*	6.5µM*	?
O=C(NNc1ccccc1[N+](=O)[O-])Nc1ccc(Cl)c(Cl)c1	?	-2%	-28%	?	i
Cc1ccc(C(=O)NNc2cc(N3CCCC3)nc(N3CCCC3)n2)cc1	i	10%	-4%	19%	1.5µM*
O=C(COc1cccc2c1CCN(Cc1ccccc1)C2=O)N1CCCCC1	i	?	?	?	?
CC(C)COc1nc2ccccc2nc1C(C#N)C(=O)NC1CCCCC1 (stereo unspecified)	i	2%	-8%	5.8µM*	i

High-throughput results as filed in PubChem BioAssay.
